High-throughput results (PubChem BioAssay)
Rab9 promoter act – activators of Rab9 promoter; Potency, µM (highest dose often 9.22 µM), without a hit: top-dose activation, negative = inhibition, usual class: activators; Huh7 Rab9 promoter-luciferase reporter, luminescence, 24 h; AID 485297; 320,000 tested, 2.8% active; also: % of control where 0% means no effect; nearly all actives have a fitted effect of over 60% in size
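Using Huh7 cells stably transfected with Rab9 promoter–luciferase, compounds were incubated 24 h at 37 °C, 5% CO2; luciferase luminescence was read 10 min after reagent addition.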
SMN2 splice up – increases expression of the SMN2 splice variant. HEK293 SMN2-luciferase splicing reporter, luminescence, 30-36 h. Potency, µM (doses to about 46.1 µM), without a hit: at the highest dose activity change, positive = activation, most hits filed as activators. 210,000 tested, 2.8% active; also: % of control where 0% means no effect; nearly all actives have a fitted effect of over 55% in size
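qHTS luciferase splicing reporter: luminescence rises when SMN2 exon 7 is included in transfected HEK293 cells. Compound exposure lasted 30-36 h at 37C, with 4.5 mM final sodium butyrate as control, followed by a ONE-Glo read.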
NPC1 prom act – NPC1 promoter activation; Huh7 NPC1 promoter luciferase reporter, 24 h; Potency, µM (series often up to 9.22 µM), without a hit: at the top dose activation, actives largely listed as activators; 320,000 tested, 2.4% active; also: % of control where 0% means no effect; nearly all actives have a fitted effect of over 60% in size
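Huh7 reporter cells (NPC1 promoter driving luciferase) are dosed with compound for 24 h at 37 °C, 5% CO2; luciferase detection reagent is then added and luminescence measured after 10 min at ambient temperature.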
ELG1 genotoxic – induces genotoxicity in HEK293T cells with luciferase-tagged ELG1 | Potency, µM (top dose mostly 46 µM), for the others: top-dose activity change, positive = activation, most hits filed as activators | 330,000 tested, 1.3% active | HEK293T ELG1-luciferase reporter, luminescence, 16 h; also: % of control where 0% means no effect; nearly all actives have a fitted effect of over 60% in size
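HEK293T cells expressing luciferase-tagged ELG1 were treated with compound or DMSO for 16 hr at 37°C. Luciferase activity was then read after 30 min with ONE-Glo at room temperature; rising signal flags genetic stress.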
ELG1 DNA repair – blocks ELG1-dependent DNA repair in HEK293T cells; 330,000 tested, 2.3% active; HEK293T ELG1-luciferase reporter, luminescence, 16 h; DNA damage induced by 5-fluorouridine; AID 504467; Potency, µM (highest dose often 46.1 µM), for the others: at the highest dose activity change, negative = inhibition, usual class: inhibitors; also: % is scaled to controls: 0 for no effect and ±100 for the full control effect; nearly all actives have a fitted effect of over 55% in size
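HEK293T cells expressing luciferase-tagged ELG1 (2,000/well) received 5-Fluorouridine plus compound or DMSO for 16 hr at 37 °C. Luciferase was read by ONE-Glo luminescence after 30 min at room temperature.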
FLuc counter – firefly luciferase modulation, counter-screen for miR-21 project | P08659 | purified FLuc, Km substrates, luminescence inhibition | Potency, µM (titrated, usually from 57.5 µM), without a hit: at the top dose activity change, negative = inhibition, hits mostly inhibitors | 360,000 tested, 6.9% active | AID 588342;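 also: plate controls were vehicle for no effect and reference inhibitor for full effect; nearly all actives have a fitted effect of over 55% in size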
Target sequence (P08659 whole entry, looked up): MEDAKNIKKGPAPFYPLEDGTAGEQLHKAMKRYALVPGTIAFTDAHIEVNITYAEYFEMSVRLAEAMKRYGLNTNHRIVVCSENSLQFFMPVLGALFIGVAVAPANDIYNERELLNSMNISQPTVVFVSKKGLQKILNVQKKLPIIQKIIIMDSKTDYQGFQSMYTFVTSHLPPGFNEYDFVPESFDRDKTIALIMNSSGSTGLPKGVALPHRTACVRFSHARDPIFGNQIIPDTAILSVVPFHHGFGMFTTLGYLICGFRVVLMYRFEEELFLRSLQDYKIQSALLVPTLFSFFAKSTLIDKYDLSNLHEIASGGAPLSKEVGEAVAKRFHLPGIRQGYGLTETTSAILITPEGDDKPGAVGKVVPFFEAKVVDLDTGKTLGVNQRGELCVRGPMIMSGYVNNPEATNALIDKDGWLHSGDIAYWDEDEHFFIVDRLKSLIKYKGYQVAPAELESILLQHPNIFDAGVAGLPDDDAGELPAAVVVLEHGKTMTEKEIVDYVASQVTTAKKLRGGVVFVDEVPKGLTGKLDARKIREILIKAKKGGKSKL
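Purified P. pyralis luciferase, 10 nM final, with Km-level 10 uM D-luciferin and 10 uM ATP in 50 mM Tris acetate pH 7.5, 10 mM Mg acetate, 0.01% Tween-20, 0.05% BSA; 6-point qHTS titration about 60 µM downward; luminescence read.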
Numbers without * were called inactive; [ ] = remark or other dose. Only some compounds are listed: those with a hit (about 9.3% of all), similar ones and a draw of the others. Calls follow the shape of the dose curve; as a rule, active = well fitted curve in the direction sought with a large enough effect; inconclusive = small, poorly fitted or top-dose-only effect, or another doubt; inactive = no such curve, though single readings can be large; an effect the other way counts as inactive or inconclusive. Potency is read from the fitted curve at half-maximal effect.

How did CCOC(=O)c1sc2nc(CC(=O)OC)nc(NCc3ccco3)c2c1C do in these assays?
Rab9 promoter act: -2.7%; SMN2 splice up: 8.0%; NPC1 prom act: 0.0%; ELG1 genotoxic: -7.0%; ELG1 DNA repair: inconclusive; FLuc counter: -13.7%

What do the screens show for `CCn1c(C)cc(/C=C2\NC(=O)N(Cc3ccccc3)C2=O)c1C`?
Rab9 promoter act: 3.3%; SMN2 splice up: -4.7%; NPC1 prom act: 8.2%; ELG1 genotoxic: 0.0%; ELG1 DNA repair: inconclusive; FLuc counter: -15.4%

Results for Cn1c(SCc2ccccc2)nnc1-c1ccc(O)cc1 ?
Rab9 promoter act: 25.5%; NPC1 prom act: inconclusive; ELG1 genotoxic: 14.6%; ELG1 DNA repair: inconclusive; FLuc counter: -16.6%

Results for Cc1cccc(C(=O)N[C@H](C(=O)Nc2ccc3c(c2)OCO3)C(C)C)c1 ?
ELG1 genotoxic: 7.5%; ELG1 DNA repair: 8.8%

How did Cc1cc(C)n(-c2nnc(NC34CC5CC(CC(C5)C3)C4)nn2)n1 do in these assays?
Rab9 promoter act: 3.55µM*; SMN2 splice up: 11.2µM*; NPC1 prom act: 2µM*; ELG1 genotoxic: inconclusive; ELG1 DNA repair: inconclusive; FLuc counter: 2.39µM*

How did COc1ccc(/C=C2/SC(=S)N(CCCC(=O)Nc3cccc(O)c3)C2=O)cc1 do in these assays?
Rab9 promoter act: -6.6%; NPC1 prom act: -4.4%; ELG1 genotoxic: 6.1%; ELG1 DNA repair: -17.4%; FLuc counter: 13.5µM*

What do the screens show for `O=C(Nc1ccccc1F)Nc1ccccc1Br`?
Rab9 promoter act: -16.9%; SMN2 splice up: 12.8%; NPC1 prom act: 26.2%; ELG1 genotoxic: inconclusive; ELG1 DNA repair: inconclusive; FLuc counter: 16.9µM*

What do the screens show for `COc1ccc(CCNC(=O)c2ccc(-n3c(C)cc4c3CCC(C)C4)cc2)cc1OC` (configuration not stated)?
FLuc counter: -6.7%

What do the screens show for `CCOC(=O)c1cnc2ccc(C(=O)OC)cc2c1NCCc1ccc(OC)c(OC)c1`?
Rab9 promoter act: -1.8%; SMN2 splice up: -15.3%; NPC1 prom act: 0.6%; ELG1 genotoxic: -5.3%; ELG1 DNA repair: 14.6µM*; FLuc counter: 1.0%

Results for Cc1cc(NC(=O)c2cnc3c(-c4ccccc4)c(C)nn3c2C)ccc1Br ?
FLuc counter: -8.4%

How did COc1ccc(CCNC(=O)c2ccc3c(c2)nc2n3CCCCC2)cc1OC do in these assays?
FLuc counter: -19.7%

What do the screens show for `COC(=O)c1ccc(OC(=O)c2ccccc2F)cc1`?
Rab9 promoter act: -2.2%; SMN2 splice up: -4.0%; NPC1 prom act: 0.7%; ELG1 genotoxic: 1.7%; ELG1 DNA repair: inconclusive; FLuc counter: 13.5µM*

What do the screens show for `CCN(CC)S(=O)(=O)c1ccc(-c2nnc3sc4cccc(C)c4n23)cc1`?
Rab9 promoter act: 1.4%; SMN2 splice up: -17.1%; NPC1 prom act: 0.4%; ELG1 genotoxic: -6.5%; ELG1 DNA repair: 23.1µM*; FLuc counter: -2.1%

Results for CC1CCC(NC(=O)C(=O)Nc2ccc3c(c2)OCO3)CC1 (configuration not stated) ?
Rab9 promoter act: 0.708µM*; NPC1 prom act: 2µM*; ELG1 genotoxic: 4.11µM*; ELG1 DNA repair: inconclusive; FLuc counter: 7.57µM*

How did Cc1ccc(-c2cc(C(F)(F)F)n3ncc(C(=O)N4CCN(C)CC4)c3n2)cc1 do in these assays?
Rab9 promoter act: 1.7%; SMN2 splice up: 4.8%; NPC1 prom act: -3.9%; ELG1 genotoxic: -0.7%; ELG1 DNA repair: 9.2µM*; FLuc counter: 6.5%

What do the screens show for `Cc1ccc(-c2noc(-c3ccccc3C(=O)N3CCCC3)n2)cc1`?
Rab9 promoter act: 5.5%; SMN2 splice up: -7.8%; NPC1 prom act: 10.5%; ELG1 genotoxic: inconclusive; ELG1 DNA repair: inconclusive; FLuc counter: 23.9µM*

How did Cc1ccc(/C=N\NC(=O)c2csnn2)cc1 do in these assays?
Rab9 promoter act: 2.51µM*; SMN2 splice up: -2.9%; NPC1 prom act: 3.55µM*; ELG1 genotoxic: inconclusive; ELG1 DNA repair: inconclusive; FLuc counter: 3.79µM*

What do the screens show for `CC(=O)NCCN=C(C)c1sc2ccccc2c1O`?
Rab9 promoter act: inconclusive; SMN2 splice up: inconclusive; NPC1 prom act: inconclusive; ELG1 genotoxic: 11.2%; ELG1 DNA repair: inconclusive; FLuc counter: inconclusive

Results for NC(=O)C1CCCN(C(=O)CCc2nnc(C3(c4ccc(Cl)cc4)CCC3)o2)C1 (configuration not stated) ?
Rab9 promoter act: 4.0%; NPC1 prom act: -2.4%; ELG1 genotoxic: -4.6%; ELG1 DNA repair: 11.0%; FLuc counter: 3.6%

What do the screens show for `CCOc1ccccc1NC(=O)C1CCN(S(=O)(=O)c2ccccc2)CC1`?
SMN2 splice up: -11.7%; FLuc counter: -12.2%

Results for Nc1c(C(=O)NC2CCCCC2)nsc1C(=O)OCC(=O)NC1CCCCC1 ?
Rab9 promoter act: -10.5%; SMN2 splice up: -21.2%; NPC1 prom act: -10.8%; ELG1 genotoxic: -9.3%; ELG1 DNA repair: inconclusive; FLuc counter: -6.4%

How did O=c1c2ccccc2nnn1COc1ccc(F)cc1Cl do in these assays?
Rab9 promoter act: 2.51µM*; SMN2 splice up: inconclusive; NPC1 prom act: inconclusive; ELG1 genotoxic: inconclusive; ELG1 DNA repair: inconclusive; FLuc counter: inconclusive

What do the screens show for `COc1ccccc1C(=O)OCC(=O)NC(C)CCc1ccccc1` (configuration not stated)?
Rab9 promoter act: 1.6%[1.84 µM]; NPC1 prom act: -5.1%; ELG1 genotoxic: 0.9%; ELG1 DNA repair: 13.0%; FLuc counter: -2.2%

What do the screens show for `Cc1ccnc(NC(=O)c2cccc(S(=O)(=O)N3CCCc4ccccc43)c2)c1`?
Rab9 promoter act: 0.1%; NPC1 prom act: 0.1%; ELG1 genotoxic: 7.3µM*; ELG1 DNA repair: inconclusive; FLuc counter: 4.78µM*

How did Clc1ccc(CSCCc2ccncc2)cc1Cl do in these assays?
SMN2 splice up: -5.1%[9.22 µM]

How did Cn1c(N)c(C(=O)COC(=O)/C=C/c2cccc(Cl)c2)c(=O)n(C)c1=O do in these assays?
ELG1 genotoxic: -1.3%; ELG1 DNA repair: 8.1%

Results for CC/C(=N\NC(=O)c1csc(C)c1C)c1cccs1 ?
Rab9 promoter act: 1.12µM*; SMN2 splice up: 14.1µM*; NPC1 prom act: 2µM*; ELG1 genotoxic: inconclusive; ELG1 DNA repair: inconclusive; FLuc counter: 2.39µM*
